# The supplement of paper PMC13380429
# A number with no mark means an inactive call.
# Test system: Vero E6 infected with SARS-CoV-2
# Test: inhibition of SARS-CoV-2 cytopathic effect; higher = more antiviral protection, active = above 15
# Details: 48 h
SMILES,inhibition of SARS-CoV-2 cytopathic effect (1 nM) [%],inhibition of SARS-CoV-2 cytopathic effect (8.33 nM) [%],inhibition of SARS-CoV-2 cytopathic effect (100 nM) [%],inhibition of SARS-CoV-2 cytopathic effect (833.33 nM) [%],inhibition of SARS-CoV-2 cytopathic effect (10000 nM)
CC(=O)OCC(=O)[C@@]1(O)CC[C@H]2[C@@H]3CCC4=CC(=O)C=C[C@]4(C)[C@@]3(F)[C@@H](O)C[C@@]21C [isoflupredone-acetate],2.83,2.61,0.09,1.17,1.02%
CC1(COc2ccc3c(c2)ncn3-c2ccc3cccc(N4CCC(N)CC4)c3n2)COC1 [crenolanib],-0.58,1.15,2.74,2.21,0.74%
CC1(C)CCC(C)(C)c2cc(C3(c4ccc(C(=O)O)cc4)OCCO3)ccc21,-2.44,-2.21,1,-0.7,-1.37%
Cc1[nH]c(/C=C2\C(=O)Nc3ccc(F)cc32)c(C)c1C(=O)NCCN1CCCC1 [toceranib],-2.12,-2.33,-1.03,-1.29,-7.87%
CN(C)CCOC(=O)COc1ccc(Cl)cc1 [meclofenoxate],2.47,0.23,1.17,1.28,1.66%
COc1ccc(NS(=O)(=O)c2ccc(N)cc2)nn1 [sulfamethoxypyridazine],3.44,2.28,2.29,3.71,2.16%
CCC[C@@H]1CC(=O)N([C@@H](CC)C(N)=O)C1 [Brivaracetam],-0.93,-1.72,-2.91,-2.52,1.45%
Cc1ccc(NC(=O)c2ccc(CN3CCN(C)CC3)cc2)cc1Nc1nccc(-c2cccnc2)n1 [imatinib],2.28,1.75,5.42,7.15,20.1% (active)
CCc1cccc(CC)c1NC(=O)CN(CC(=O)O)CC(=O)O [etifenin],-0.66,1.39,0.25,0.46,3.26%
CCCNCCc1ccc(NS(=O)(=O)c2ccc(OC(F)(F)F)cc2)cc1,2.87,3.37,-0.23,1.93,-4.37%
O=c1[nH]c2ccccc2n1C1CCN(CCCC(c2ccc(F)cc2)c2ccc(F)cc2)CC1 [pimozide],0.44,1.6,0.1,-0.58,-5.7%
O=S(=O)(NCC1CC1)c1ccc(Nc2nccc(N3CCCc4cc(O)ccc43)n2)cc1 [pyrintegrin],2.46,5.45,4.41,14.1,36% (active)
CCN(CC)CCCCC1CCN(CC(=O)N2c3ccccc3C(=O)Nc3cccnc32)CC1,-0.6,0.18,-0.52,-1.51,-4.44%
COc1cc(C(C)=O)ccc1O [apocynin],0.03,-1.17,-2.23,-0.09,1.17%
COc1ccc(C2=N[C@@H](c3ccc(Cl)cc3)[C@@H](c3ccc(Cl)cc3)N2C(=O)N2CCNC(=O)C2)c(OC(C)C)c1 [nutlin-3],1.71,1.61,5.23,5.08,3.38%
CC(C)(C)NCC(O)COc1cccc2[nH]c(=O)[nH]c12 (stereo not given),-0.75,-0.25,-0.12,-0.11,-0.04%
CS(=O)(=O)OC[C@H](O)[C@@H](O)COS(C)(=O)=O [treosulfan],0.41,0.48,-0.46,0.71,1.56%
Clc1ccc(CSC(Cn2ccnc2)c2ccc(Cl)cc2Cl)cc1 (stereo not given) [sulconazole],-1.13,2.09,0.76,-1.38,-0.46%
